According to PubChem BioAssay (NCATS):
Records with an inconclusive call do not appear. Unless noted, calls come from the whole dose curve; as a rule, active = well fitted curve in either direction with a large enough effect (not every such curve was filed as active); inconclusive = small, poorly fitted or top-dose-only effect, or another doubt; inactive = flat fitted curve, though single readings scatter.

Columns and labels:
[1] = biological target: Lysosomal acid glucosylceramidase (Homo sapiens) (UniProt P04062); test: Glucocerebrosidase-p2 (AID 348; in the data active = potency below about 10 µM; note: potency is the fitted concentration of half-maximal effect); details: purified GBA, blue fluorogenic substrate, 40 min
Sequence of Lysosomal acid glucosylceramidase (Homo sapiens) (P04062 whole entry, looked up): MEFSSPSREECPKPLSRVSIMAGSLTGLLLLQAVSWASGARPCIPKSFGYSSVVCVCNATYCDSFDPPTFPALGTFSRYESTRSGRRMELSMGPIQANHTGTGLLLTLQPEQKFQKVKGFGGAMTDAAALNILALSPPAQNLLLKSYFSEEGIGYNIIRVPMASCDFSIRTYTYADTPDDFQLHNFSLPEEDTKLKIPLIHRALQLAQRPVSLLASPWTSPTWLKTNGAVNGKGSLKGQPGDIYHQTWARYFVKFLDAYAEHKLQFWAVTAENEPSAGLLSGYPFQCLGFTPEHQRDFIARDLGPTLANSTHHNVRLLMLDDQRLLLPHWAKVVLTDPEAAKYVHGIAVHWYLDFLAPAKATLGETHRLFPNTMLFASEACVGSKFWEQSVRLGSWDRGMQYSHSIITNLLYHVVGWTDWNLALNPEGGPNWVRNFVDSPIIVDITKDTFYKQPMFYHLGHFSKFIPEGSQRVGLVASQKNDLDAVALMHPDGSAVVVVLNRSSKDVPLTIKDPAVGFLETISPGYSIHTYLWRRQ
Procedure, shortened: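 Compounds titrated from 0.6 nM upwards against 0.2 nM enzyme in pH 5.9 citric acid/KH2PO4, taurocholate, tween-20; blue fluorogenic substrate 80 uM, 40 min room temperature, stopped and read Ex 365/Em 440 for AC50.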

[2] = AP1 Signaling Pathway (AID 357); details: ME-180 AP-1-bla reporter, EGF-induced, beta-lactamase ratio, 5 h;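 note: ME-180 reporter cells stimulated with EGF at its EC50 level; % is set by controls: 0 for no effect and ±100 for the full control effect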
Procedure, shortened: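 Cells are seeded overnight, exposed to compound titrations and an EC50 level of EGF for 5 hours at 37 °C, then loaded with CCF4 dye for 2.5 hours. Beta-lactamase activity under the AP-1 element is read as a blue/green ratio.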

[3] = NFAT Signaling Pathway (AID 444); details: Jurkat NFAT-bla M1, carbachol, beta-lactamase ratio, 5 h;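 note: carbachol stimulus at about its EC50 of 1 µM final; % is set by controls: 0 for no effect and ±100 for the full control effect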
Procedure, shortened: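 Jurkat cells carrying an NFAT-driven β-lactamase reporter and co-transfected muscarinic M1 receptor were treated with compound plus carbachol (1 uM final, an EC50 level) for 5 h at 37 °C. CCF4 loading followed for 1 h at RT; 460/530 nm ratio gave %activity.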

[4] = Stat Signaling Pathway (AID 446); details: ME-180 SIE beta-lactamase reporter, IL-6 stimulated, 5 h; at 7.69 µM (top of the series);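 note: ME-180 cervical cancer cells given 40 pM IL-6 alongside compound; SIE-controlled beta-lactamase reporter measured as 460/530 nm FRET emission ratio; % is set by controls: 0 for no effect and ±100 for the full control effect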
Procedure, shortened: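 ME-180 cells carrying a SIE-driven beta-lactamase reporter are stimulated with 40 pM IL-6 for 5 h at 37C in the presence of compound. The 460/530 nm FRET substrate ratio is read after 2.5 h at RT. Data are normalised to 300 pM IL-6 and to 125 nM JAK inhibitor controls.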

Cc1cccc(Nc2cc(Cl)nc(SCC(=O)O)n2)c1C
inactive: Potency [1] > 11.4 µM | activity change, negative = inhibition ([2]; at 7.69 µM (top of the series)) 3.12% | activity change, negative = inhibition ([3]; at 7.69 µM (top of the series)) 11.7% | activity, negative = inhibition [4] 0.678%

CCCCCCCCCCCCCCCC(=O)NCCO
inactive: activity change, negative = inhibition ([2]; at 38 µM (top of the series)) 11.1% | activity change, negative = inhibition ([3]; at 38 µM (top of the series)) 9.44%
